Results filed as inconclusive are left out. The source made the active and inactive calls. Unless noted, calls come from the whole dose curve; as a rule, active = well fitted curve in the direction sought with a large enough effect; inconclusive = small, poorly fitted or top-dose-only effect, or another doubt; inactive = no such curve, though single readings can be large; an effect the other way counts as inactive or inconclusive.
Columns and labels:
[1] = Cell Viability - LYMP2-004 (AID 966); note: nearly all actives have a fitted effect of over 65% in size
Summary of the method: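 Luminescent ATP read-out (CellTiter-Glo, 30 min RT) after 24 hr compound exposure at 37 C; 2500 lymphoblastoid cells/well, complete medium. Decrease in ATP = cytotoxicity; AC50 from standard Hill model.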

[2] = Cell Viability - LYMP2-009 (AID 968); note: series mostly up to about 92 µM; nearly all actives have a fitted effect of over 55% in size
[3] = Cell Viability - LYMP2-011 (AID 969);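 note: cells exposed to compound for 24 hours; nearly all actives have a fitted effect of over 60% in size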
Summary of the method: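 Luminescent ATP read-out (CellTiter-Glo, 30 min RT) after 24 hr compound exposure at 37 C in human lymphoblastoid cells, 2500 cells/well. Decreasing ATP indicates cytotoxicity; AC50 from standard Hill fit.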

[4] = Cell Viability - LYMP2-013 (AID 970); note: series mostly up to about 92 µM; nearly all actives have a fitted effect of over 55% in size
Summary of the method: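 CellTiter-Glo luminescence (cellular ATP) read after 30 min at RT. Cells: human lymphoblastoid line, 2500/well, 24 hr compound exposure at 37 C. Tetraoctylammonium bromide positive control; AC50 via standard Hill fit of qHTS titrations.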

[5] = Cell Viability - LYMP2-015 (AID 971); note: nearly all actives have a fitted effect of over 55% in size
Summary of the method: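 qHTS cytotoxicity: 2500 cells/well, 5 hr 37 C, compound 24 hr 37 C, CellTiter-Glo 30 min RT, luminescence. Loss of ATP = toxicity; AC50 via standard Hill fit.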

[6] = Cell Viability - LYMP2-017 (AID 972);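 note: series mostly up to about 92 µM; cells exposed to compound for 24 hours at 37 °C; nearly all actives have a fitted effect of over 55% in size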
Summary of the method: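 Luminescent ATP read-out (CellTiter-Glo, 30 min RT) reports viable cell number. Cells: human lymphoblastoid line, 2500 per well, 5 hr preincubation, 24 hr compound exposure at 37 C. AC50 is derived from qHTS concentration-response data using the standard Hill model.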

[7] = Cell Viability - LYMP2-023 (AID 975)
Summary of the method: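 CellTiter-Glo luminescence after 30 min at room temperature; decrease in intracellular ATP reflects toxicity. Cells: human lymphoblastoid line, 2500/well, 24 hr compound exposure at 37 C. AC50 fitted to standard Hill equation from concentration-response.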

[8] = Cell Viability - LYMP2-025 (AID 976); note: series mostly up to about 92 µM
Summary of the method: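 CellTiter-Glo luminescence (cellular ATP) after 24 h compound exposure at 37 C; LYMP2-025 human lymphoblastoid cells, 2500/well, complete medium. Tetraoctylammonium bromide positive control. AC50 by Hill equation fit of qHTS concentration-response.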

[9] = Cell Viability - LYMP2-002 (AID 977); note: series mostly up to about 92 µM
Summary of the method: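 Human lymphoblastoid cells, 2500/well, complete medium; 5 h 37 C settle; compound 24 h 37 C; CellTiter-Glo, 30 min RT; luminescence. Decrease in ATP = cytotoxicity; AC50 via Hill equation.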

[10] = Cell Viability - LYMP2-006 (AID 978);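 note: series mostly up to about 92 µM; cells exposed to compound for 24 hours; nearly all actives have a fitted effect of over 60% in size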
Summary of the method: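 Cells are seeded at 2500 per well and rested 5 hr at 37 C. Compounds are added across a concentration series for 24 hr at 37 C, after which ATP is quantified by luciferase luminescence.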

[11] = Cell Viability - LYMP2-007 (AID 979);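 note: cells exposed to compound for 24 h before reading; nearly all actives have a fitted effect of over 60% in size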
Summary of the method: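 qHTS cytotoxicity: 2500 cells/well, 5 hr 37 C settle, compound 24 hr 37 C, CellTiter-Glo 30 min RT, luminescence. Decrease in ATP = toxicity. AC50 by standard Hill equation; tetraoctylammonium bromide positive control.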

[12] = Cell Viability - LYMP2-008 (AID 980); note: nearly all actives have a fitted effect of over 60% in size
Summary of the method: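 Luminescent ATP read-out (CellTiter-Glo, 30 min RT) after 24 hr compound exposure at 37 C of human lymphoblastoid cells in complete medium. Decrease in ATP taken as cytotoxicity; AC50 derived by standard Hill fit of qHTS concentration-response data.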

[13] = Cell Viability - LYMP2-012 (AID 982)
[14] = Cell Viability - LYMP2-014 (AID 983); note: series mostly up to about 92 µM; nearly all actives have a fitted effect of over 50% in size
Summary of the method: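 2500 cells/well, 5 hr 37 C; cpd 24 hr 37 C, complete medium; CellTiter-Glo 30 min RT, luminescence; ATP loss = toxicity; AC50 via Hill eqn; tetraoctylammonium bromide positive control.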

[15] = Cell Viability - LYMP2-016 (AID 984)
Summary of the method: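 Cells were seeded at 2500 per well and rested 5 hr before a 24 hr compound exposure at 37 C. Viability was then gauged as cellular ATP by luciferase luminescence, with AC50 values fitted to the Hill equation.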

[16] = Cell Viability - LYMP2-018 (AID 985); note: nearly all actives have a fitted effect of over 50% in size
Summary of the method: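 2500 cells/well; 5 hr 37 C; cmpd 24 hr 37 C, complete medium; CellTiter-Glo 30 min RT; luminescence. Tetraoctylammonium bromide positive control. AC50 via Hill fit.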

[17] = Cell Viability - LYMP2-020 (AID 986)
Summary of the method: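 qHTS, 2500 cells/well; 5 hr then 24 hr compound exposure, 37 C; CellTiter-Glo luminescence after 30 min RT; ATP decrease taken as cytotoxicity; AC50 via Hill equation; tetraoctylammonium bromide positive control.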

[18] = Cell Viability - LYMP2-026 (AID 989); note: nearly all actives have a fitted effect of over 50% in size
Summary of the method: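 qHTS cytotoxicity: 2500 cells/well, 5 hr 37 C, compound 24 hr 37 C, CellTiter-Glo 30 min RT, luminescence. Tetraoctylammonium bromide positive control. AC50 via standard Hill fit.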

[19] = Cell Viability - LYMP1-002 - Assay at 24 hr (AID 993)
Summary of the method: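 CellTiter-Glo luminescence (intracellular ATP) after 24 h compound exposure, 37 C, in LYMP1-002 human lymphoblastoid cells; decreased ATP taken as cytotoxicity. AC50 from standard Hill fit of concentration-response curves.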

[20] = Validation of Assay for Modulators of Lamin A Splicing (AID 1459; active = well fitted curve in the direction sought with a large enough effect in the signal ratio; the % refers to the signal ratio;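 note: cells exposed to compound for two days before reading; ratio rise marks activators and ratio drop marks inhibitors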)
Summary of the method: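 HeLa S3 lamin A-EGFP/DsRed2 stable clone, 600 cells/well, Opti-MEM 2% FBS; compounds by pin tool; 48 hrs, 37 °C/5% CO2; Acumen 488 nm scan, objects 10-100 um; GFP/RFP intensity ratio.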

Measured: outcome

C[C@@H]1C[C@H]2[C@@H]3CCC4=CC(=O)C=C[C@]4(C)[C@@]3(F)[C@@H](O)C[C@]2(C)[C@@]1(O)C(=O)CO
not listed: [20]
inactive: all other assays above

CCNC(=O)[C@H]1O[C@@H](n2cnc3c(N)nc(NCCc4ccc(CCC(=O)O)cc4)nc32)[C@H](O)[C@H]1O
inactive: [20]
